A short description of test [1]: inhibitors of TNFa-induced NFkB p65 translocation, primary screen, imaging, HUVEC, MLSMR starter and 10KST1 sets (AID 438;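 active means inhibition above 20% together with a positive visual image hit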;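 further: compound added about 3h40 before a 20 min TNFalpha stimulation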;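 on inhibition: signal is the nuclear over cytoplasmic p65 intensity ratio per well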). Conditions: HUVEC TNFa-induced p65 nuclear translocation; cell count: measured here: nuclei count (cytotoxicity indicator), at 2.08 µM; inhibition: at 2 µM, stronger effect = higher value, 0% TNFa-plus-vehicle, 100% no-TNFa wells.
The nature of test [2]: reduction of polyQ htt aggregates in cells – imaging, exon1htt(103Q)mCFP cells, high-content imaging, primary screen (AID 483;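 active means visual image review flags a hit and inhibition of aggregation exceeds 20%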;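 further: compound exposure lasted 3 days before fixation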;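 on nuclei count: percent of the per-plate median nuclei count of sample wells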). Conditions: exon1htt(103Q)mCFP cell line, aggregate imaging, at 2 µM; inhibition of aggregation: stronger effect = higher value; nuclei count: measured here: cell count, toxicity.
Test [3] can be described thus: endothelial E-selectin expression blockers – imaging, HUVEC, immunofluorescence, MLSMR starter and 10KST1 sets, primary screen (AID 487;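 active means visually confirmed hit in the image check and inhibition above 20%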;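 on inhibition: signal is fraction of cell area covered by stained E-selectin grains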;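 on nuclei count: 100% = median nuclei count of all wells on the same plate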). Conditions: HUVEC TNFalpha-induced E-selectin immunofluorescence imaging, at 2 µM; inhibition: stronger effect = higher value; nuclei count: measured here: cell number, toxicity.
The target in test [4] is Voltage-gated potassium channel subunit beta-2 (Rattus norvegicus) (UniProt P62483). As to the kind of experiment: inhibitors of rat Kvbeta2 reductase activity – biochemical, NADPH fluorescence, primary screen (AID 622;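 active means fluorescence slope higher than the sample average by over 3 SD, cut at about -0.22 in these data, passing the limit was not always enough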;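 further: slope of raw intensity against log time taken from 70 to 1610 s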). Conditions: recombinant KvBeta, 4-cyanobenzaldehyde reduction, at 10 µM, stronger effect = higher value.
Sequence of Voltage-gated potassium channel subunit beta-2 (Rattus norvegicus) (P62483 whole entry, looked up): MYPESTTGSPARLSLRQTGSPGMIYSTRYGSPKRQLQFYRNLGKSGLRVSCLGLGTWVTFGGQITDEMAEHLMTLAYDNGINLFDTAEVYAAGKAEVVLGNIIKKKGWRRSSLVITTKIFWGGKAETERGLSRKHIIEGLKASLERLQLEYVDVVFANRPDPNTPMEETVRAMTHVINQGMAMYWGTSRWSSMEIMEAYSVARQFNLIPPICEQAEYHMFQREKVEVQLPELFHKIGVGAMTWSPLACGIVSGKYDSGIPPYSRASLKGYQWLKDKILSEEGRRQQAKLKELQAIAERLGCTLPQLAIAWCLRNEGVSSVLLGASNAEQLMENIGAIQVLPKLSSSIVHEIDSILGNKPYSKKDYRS
Test [5] has the same target. The test is described as follows: enhancers of rat Kvbeta2 NADPH turnover – biochemical, NADPH fluorescence, primary screen (AID 623).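 Further: fluorescence intensity change per second fitted from 20 to 320 s.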 Conditions: Recombinant KvBeta, NADPH fluorescence decrease slope, 10 min; at 10 µM; stronger effect = lower value.
Test [6] addresses Alpha-2C adrenergic receptor (Homo sapiens) (UniProt P18825). The test is described as follows: compounds altering alpha2C-coupled GIRK flux – cell-based, HEK293 alpha2C/GIRK1/2, thallium flux, primary screen (AID 624;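 active means fluorescence slope after compound addition differing from the mean of all screened samples at 99.7% confidence, in either direction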;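 further: slope of fluorescence ratio to pre-addition baseline per second over 15 to 24 s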). Conditions: thallium flux BTC fluorescence, at 10 µM, actives lie on both sides.
Test [7] is described as follows: blockers of RIG-like receptor reporter activation – cell-based, Sendai virus stimulus, luciferase, 10K MLSCN set, TLR/RLR signaling modifier project, primary screen (AID 602276;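 active means inhibition at or above 50% at 10 µM; inactive means inhibition below 50%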;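 further: firefly luciferase from ISG56 promoter only with Renilla not read in this screen; 0% = Sendai virus plus DMSO and 100% = medium plus DMSO without virus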). The conditions noted are these: HEK293 RL24 IRF3 luciferase reporter, at 10 µM, stronger effect = higher value. On the technique in general: In a reporter assay the amount or activity of a reporter protein is the signal.

The nature of test [8]: TLR3 IRF3 reporter activation blockers – cell-based, poly I:C stimulus, luciferase, 10K MLSCN set, primary screen (AID 602277;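 active means inhibition of the reporter signal at or above 50%; inactive means inhibition below 50%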). Conditions: HEK293-TLR3 RL24 IRF3 luciferase reporter, at 10 µM, stronger effect = higher value.
Test [9] is described as follows: Primary imaging screen for DUSP6 inhibitors that restore phospho-Erk in transfected HeLa cells, chemical complementation (AID 609;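 active means compounds giving at least 50% inhibition in the cell-based MKP-3 phosphatase rescue imaging test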;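 on inhibition: phospho-Erk level distribution per well compared with pooled transfected vehicle control wells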). The conditions noted are these: HeLa MKP-3 transfected, phospho-Erk imaging KS statistic, at 10 µM, cells stimulated with TPA for 15 min.
The target of test [10] is Dual specificity protein phosphatase 6 (Homo sapiens) (UniProt Q16828). Described as above. The conditions noted are these: HeLa MKP-3 transfected, phospho-Erk imaging KS statistic; at 10 µM; stronger effect = higher value; cells stimulated with TPA for 15 min.
Sequence of Dual specificity protein phosphatase 6 (Homo sapiens) (Q16828 whole entry, looked up): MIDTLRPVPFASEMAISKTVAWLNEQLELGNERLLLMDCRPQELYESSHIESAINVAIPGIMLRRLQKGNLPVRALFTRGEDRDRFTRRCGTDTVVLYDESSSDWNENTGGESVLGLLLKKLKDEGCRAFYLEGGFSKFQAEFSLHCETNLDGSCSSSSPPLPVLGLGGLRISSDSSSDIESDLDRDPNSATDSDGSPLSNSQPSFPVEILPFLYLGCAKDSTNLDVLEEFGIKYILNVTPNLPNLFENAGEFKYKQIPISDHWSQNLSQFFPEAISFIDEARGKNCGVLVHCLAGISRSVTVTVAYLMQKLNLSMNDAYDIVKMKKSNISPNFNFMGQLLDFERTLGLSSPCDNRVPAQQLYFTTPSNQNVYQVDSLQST
In test [11] the target is Muscarinic acetylcholine receptor M4 (Homo sapiens) (UniProt P08173). The test is described as follows: M4-linked GIRK flux change, two-sided – cell-based, HEK293 M4/GIRK, thallium flux, BTC-AM, M4 allosteric agonist project, primary screen (AID 625;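 active means fluorescence slope after compound addition differing from the mean of all tested samples at 99.7% confidence, mostly higher but some lower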;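 further: thallium influx through GIRK channels coupled to M4 in HEK293 cells with BTC-AM dye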). Conditions: at 10 µM, actives lie on both sides.
Sequence of Muscarinic acetylcholine receptor M4 (Homo sapiens) (P08173 whole entry, looked up): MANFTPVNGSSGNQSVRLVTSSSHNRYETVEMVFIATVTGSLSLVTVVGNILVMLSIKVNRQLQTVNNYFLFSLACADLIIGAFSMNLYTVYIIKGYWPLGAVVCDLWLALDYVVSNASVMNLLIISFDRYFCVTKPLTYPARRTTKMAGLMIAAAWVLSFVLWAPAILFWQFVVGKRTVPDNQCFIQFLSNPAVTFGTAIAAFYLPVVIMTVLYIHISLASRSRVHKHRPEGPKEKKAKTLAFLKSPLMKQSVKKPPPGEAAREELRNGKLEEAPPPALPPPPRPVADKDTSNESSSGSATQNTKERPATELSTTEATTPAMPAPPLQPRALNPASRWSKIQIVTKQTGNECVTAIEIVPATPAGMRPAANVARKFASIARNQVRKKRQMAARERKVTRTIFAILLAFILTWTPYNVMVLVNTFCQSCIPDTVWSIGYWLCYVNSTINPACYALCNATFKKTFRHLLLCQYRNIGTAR
Test [12] in a line: inhibitors of larval lipid processing in zebrafish, primary screen, whole organism, PED6 fluorescence, gall bladder and intestine (AID 686;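 active means a full or partial loss of lipid-probe fluorescence in the fish gall bladder, intestine or both, judged by eye; inactive means no fluorescence loss, or compound toxic to the fish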;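 further: larvae 5 to 7 days old with five fish per well; signal comes from phospholipase A2 cleavage of quenched PED6 carried via bile; overnight exposure to compound and PED6 before scoring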). Conditions: Zebrafish larvae PED6 lipid processing, fluorescence scoring; screened at 20 µM (by protocol).
Test [13] is described as follows: loss of swimming-algae plug formation – whole organism, Chlamydomonas reinhardtii, WT vs cilia-less mutant, absorbance, 96-well, primary screen (AID 463189;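 active means inhibition at or above 50% relative to wild type and mutant plate controls; inactive means inhibition below 50%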;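 further: 0% = wild type cc124 cells in DMSO and 100% = ciliumless bld1 mutant cells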). The conditions noted are these: Chlamydomonas reinhardtii gravitaxis, OD600 absorbance, 2 days; at 10 µM; stronger effect = higher value.
The mark [14] stands for this setting: measured here: cell density z-score.
Where [15] appears, read: measured here: nuclear c-Myc green intensity z-score.
Where [16] appears, read: measured here: nuclear pErk red intensity z-score, stronger effect = higher value.

Calls of active or inactive are those of the source.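 How the source made its calls, unless noted: active means NADPH fluorescence slope more negative than the mean of all samples by about 3 SD, 99.7% confidence; inactive means the rest.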

A word on the inhibition: it is the drop in the measured response relative to a control, in per cent.

Sequence of Alpha-2C adrenergic receptor (Homo sapiens) (P18825 whole entry, looked up): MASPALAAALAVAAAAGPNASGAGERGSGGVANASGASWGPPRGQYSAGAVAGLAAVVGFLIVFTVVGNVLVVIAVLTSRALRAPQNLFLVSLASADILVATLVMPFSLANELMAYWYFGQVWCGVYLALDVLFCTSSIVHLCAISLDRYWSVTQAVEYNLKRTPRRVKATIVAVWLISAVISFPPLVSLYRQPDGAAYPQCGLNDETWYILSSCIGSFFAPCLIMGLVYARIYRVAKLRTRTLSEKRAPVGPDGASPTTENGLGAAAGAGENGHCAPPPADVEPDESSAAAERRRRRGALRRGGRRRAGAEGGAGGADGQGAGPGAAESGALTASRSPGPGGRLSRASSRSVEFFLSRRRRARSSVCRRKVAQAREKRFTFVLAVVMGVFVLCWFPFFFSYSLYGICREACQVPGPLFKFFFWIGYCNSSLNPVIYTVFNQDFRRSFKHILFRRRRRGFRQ

On to `CCCSc1nnc(N2C(=O)CC(c3ccsc3)C3=C2CCCC3=O)s1` (stereo not drawn), for which, in [1], the cell count came out at 640. Moreover, the inhibition in test [1] is -5.3% (inactive); in [3] it was -39.5% (inactive); in [7], 5.11% (inactive); in [8], 26.4% (inactive). Also, the inhibition of aggregation in test [2] is 24.3% (inactive). Also, the values for the nuclei count in test [2] and in test [3] were 90.4% and 102%, respectively. Besides, the fluorescence slope in test [4] is -0.558 (inactive). Besides, the NADPH fluorescence slope in test [5] was -3.6e-05 (inactive). For the same compound, the slope in test [6] was 0.00697 (inactive).

For the compound `Cc1cccn2c(=O)c(/C=C(\C#N)S(=O)(=O)c3ccccc3)c(N3CCN(C)CC3)nc12`, the cell count in test [1] was found to be 468. The results for the inhibition in test [1], in test [10] and in test [13] were -9.2% (inactive), 7.7% (inactive) and 1.87% (inactive), respectively. Moreover, the nuclei count in [3] worked out at 183%. Moreover, the z-score in test [9] (setting [14]) is -0.688; in test [9] (setting [15]), -1.21; in test [9] (setting [16]) it was -0.646. Also, the results for the fluorescence slope in [4] and in [11] were -0.457 (inactive) and 0.00316 (inactive), respectively. In addition, in test [5], the NADPH fluorescence slope is -6e-05 (inactive). In addition, in [12], the compound was classed as inactive.

For the compound `NC(=O)NC(c1ccccc1)c1ccccc1F` (stereo not drawn), the cell count in test [1] amounted to 565. Besides, the inhibition is -4.8% (inactive) in test [1], 36.7% (inactive) in test [3], 2.53% (inactive) in test [7] and 25.9% (inactive) in test [8]. In addition, the inhibition of aggregation in test [2] is 12.6% (inactive). Also, the nuclei count was determined as 99.1% in test [2] and 88.9% in [3]. Also, the fluorescence slope in test [4] is -0.317 (inactive). The NADPH fluorescence slope in test [5] was 5.1e-06 (inactive). In test [6], the slope was 0.00595 (inactive).

`COC(=O)c1c(-n2cnnn2)sc(C)c1C`: the cell count in test [1] came to 504. In addition, the inhibition in test [1] was -4.7% (inactive); in test [10], -2.29% (inactive); in test [13], -6.11% (inactive). The same compound showed a nuclei count in test [3] of 172%. Besides, the z-score is -0.751 in [9] (setting [14]), 1.91 in test [9] (setting [15]) and 1.76 in test [9] (setting [16]). The figures for the fluorescence slope in test [4] and in [11] were -0.421 (inactive) and 0.00518 (inactive), respectively. For the same compound, the NADPH fluorescence slope in [5] was -4.5e-05 (inactive). In addition, the result in [12] was inactive.

In the case of `CCCCOc1cc(=O)[nH]c(=O)[nH]1`, in test [1], the cell count turned out to be 379. In addition, the inhibition in test [1] is 11.7% (inactive); in test [3], 5.6% (inactive); in test [7], 10.4% (inactive); in test [8], 8.55% (inactive). The inhibition of aggregation in test [2] is 14.6% (inactive). The figures for the nuclei count in test [2] and in test [3] were 84.2% and 89.2%, respectively. The fluorescence slope in test [4] was -0.383 (inactive). The NADPH fluorescence slope in [5] was -5.2e-06 (inactive). For the same compound, the slope in test [6] is 0.00308 (inactive).

For `Cn1c(=O)c2[nH]c(NCC3CCCO3)nc2n(-c2ccccc2)c1=O` (stereo not drawn), the cell count in [1] turned out to be 359. Moreover, the inhibition is -0.4% (inactive) in [1], -80% (inactive) in test [3], 14% (inactive) in test [7] and 32.3% (inactive) in test [8]. Moreover, the inhibition of aggregation in test [2] was -11.4% (inactive). Moreover, the figures for the nuclei count in [2] and in test [3] were 108% and 116%, respectively. In [4], the fluorescence slope is -0.407 (inactive). Moreover, the NADPH fluorescence slope in [5] was -7.1e-05 (inactive). Besides, in [6], the slope was 0.00463 (inactive).

On to `CC(C)CSc1nc2ccccc2n1CC(N)=O`, for which, in test [1], the cell count stood at 314. Further, the inhibition in [1] is 3% (inactive); in test [3], 33.6% (inactive); in test [7], 13.3% (inactive); in [8], 15.2% (inactive). Moreover, the inhibition of aggregation in test [2] was -6.3% (inactive). Moreover, the nuclei count turned out to be 109% in test [2] and 107% in test [3]. Also, in [4], the fluorescence slope is -0.362 (inactive). For the same compound, in test [5], the NADPH fluorescence slope was -4.7e-05 (inactive). In test [6], the slope was 0.00549 (inactive).

Take `COC(=O)Nc1nnc(CCc2ccccc2)s1`: the cell count in [1] was determined as 547. In addition, the inhibition in test [1] is 3.2% (inactive); in test [3], -51.8% (inactive); in test [7] it was 12.3% (inactive); in test [8], 2.62% (inactive). The inhibition of aggregation in [2] is 2.7% (inactive). Besides, the nuclei count in test [2] was 107%; in test [3] it was 113%. For the same compound, the fluorescence slope in [4] was -0.509 (inactive). The NADPH fluorescence slope in test [5] was -4.7e-05 (inactive). Besides, in test [6], the slope is 0.00467 (inactive).

Turning to `O=c1[nH]cnc2c1C1(CCCC1)Cc1ccccc1-2`, the cell count in test [1] was 381. Also, the inhibition in test [1] is -10.6% (inactive); in [3] it was -22.8% (inactive); in [7], 9.37% (inactive); in test [8], 35.4% (inactive). The inhibition of aggregation in test [2] was 19.5% (inactive). Besides, the nuclei count came to 87% in test [2] and 110% in test [3]. The fluorescence slope in [4] is -0.274 (inactive). In addition, in [5], the NADPH fluorescence slope is -1.9e-05 (inactive). Besides, the slope in test [6] is 0.00586 (inactive).

Turning to `O=C(C1CCN(c2nnnn2-c2ccccc2)CC1)N1CCN(c2ccccc2)CC1`, the cell count in test [1] turned out to be 618. Further, the inhibition in test [1] was -33.7% (inactive); in test [3] it was -35.9% (inactive); in [7] it was 8.57% (inactive); in test [8] it was 22.4% (inactive). Further, the inhibition of aggregation in test [2] is -1.1% (inactive). For the same compound, the nuclei count in [2] is 98.3%; in test [3], 112%. In addition, the fluorescence slope in test [4] is -0.602 (inactive). Further, the NADPH fluorescence slope in test [5] is -5.4e-05 (inactive). The slope in [6] is 0.00667 (inactive).

Consider `COC(=O)CCn1nnc(-c2cccs2)n1`, for which, in [1], the cell count came to 547. The inhibition in test [1] was -6.8% (inactive); in test [3], -34.8% (inactive); in test [7], -2.1% (inactive); in [8], -22% (inactive). In test [2], the inhibition of aggregation is 7.6% (inactive). Also, the nuclei count in [2] is 110%; in test [3], 96%. Moreover, in test [4], the fluorescence slope is -0.598 (inactive). For the same compound, the NADPH fluorescence slope in test [5] was -5.1e-05 (inactive). The slope in test [6] was 0.00439 (inactive).

Values taken from PubChem BioAssay.
